What all share (assay): NCI-60 one-dose screen, 48 h (100 = growth as untreated, 0 = no growth, -100 = all killed)
What all share (conditions): 10 µM unless noted

In experiment [1] the test system is SR leukemia.
Experiment [2] deals with RPMI-8226 leukemia.
The test system of experiment [3] is OVCAR-8 ovarian.
For experiment [4], the system named is OVCAR-5 ovarian.
Experiment [5] has as its system OVCAR-4 ovarian.
Experiment [6] relates to SK-OV-3 ovarian.
The subject of experiment [7] is IGROV1 ovarian.
In experiment [8] the test system is OVCAR-3 ovarian.
The subject of experiment [9] is HS 578T breast.
For experiment [10], the system named is NCI/ADR-RES ovarian.
For experiment [11], the system named is T-47D breast.
The subject of experiment [12] is BT-549 breast.
Experiment [13] relates to MDA-MB-435 melanoma.
The test system of experiment [14] is SW-620 colon.
Experiment [15] deals with MCF7 breast.
In experiment [16] the test system is HCT-116 colon.
Experiment [17] relates to KM12 colon.
The subject of experiment [18] is HCC-2998 colon.

The panel holds about 83,000 compounds, 20% with a hit somewhere; the sample as a whole holds those more often.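 Percent growth is the endpoint: 0 to 100 indicates growth inhibition (40 means 60% inhibition), 0 means no net growth, and negative values indicate cell death.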 Values without a mark were called inactive. Activity calls are given as the source filed them. The calls were made as follows: active = growth percent below 10; inactive = the rest.

With `NC(=O)c1c(NC(=O)c2ccccc2)sc2c1CCC(=O)C2`, the growth in experiment [1] was 7.6% (active); in [2], -10.3% (active); in experiment [3], 17.2%; in [4] it was 20.3%; in experiment [5], -5.57% (active); in experiment [6], 50.9%. The growth in experiment [7] was 27.1%; in experiment [8], 7.93% (active); in experiment [9], 24.5%; in [10], 7.2% (active); in [11], -9.93% (active); in experiment [12], 9.17% (active). The growth is 8.22% (active) in [13]; 15.5% in experiment [14]; 4.2% (active) in experiment [15]; 8.7% (active) in experiment [16]; 5.17% (active) in experiment [17].

For `C#CCOc1cccc(Nc2ncnc3c(NC(=O)C=C)cccc23)c1`, the growth in experiment [1] is 9.57% (active); in [2] it was -10% (active); in [3] it was 4.27% (active); in [4] it was 88%; in [5] it was 73.9%; in [6] it was 49%. Besides, the growth is 31% in [7]; 10.9% in [8]; 25% in experiment [9]; 18.1% in experiment [10]; 4.83% (active) in experiment [11]; 8.49% (active) in experiment [12]. Also, the growth in experiment [13] is 2.2% (active); in experiment [14], 15.2%; in [15], 16.4%; in [16], 6.27% (active); in [17], 9.96% (active).

For `CN(Cc1ccc(C(F)(F)F)cc1)CC(O)C(=O)Nc1ccc(Cl)cc1` (stereo unspecified), the growth is -31.3% (active) in experiment [1]; -33.7% (active) in experiment [2]; 6.23% (active) in experiment [3]; 27.9% in [4]; 15.6% in [5]; 70.7% in [6]. Besides, the growth is 0.563% (active) in [7]; -40.7% (active) in experiment [8]; 51.7% in experiment [9]; 39.3% in experiment [10]; 18.4% in experiment [11]; 56.1% in experiment [12]. Also, the growth is -4.56% (active) in experiment [13]; -41.5% (active) in experiment [14]; -23.4% (active) in experiment [15]; -94.3% (active) in experiment [16]; -36.1% (active) in [17].

As for `CCOC(=O)c1c(C)c2c(n1C)CSc1cc(C(=O)c3ccccc3)c(=O)[nH]c1-2`, the growth in [1] was 88.3% [100 µM]; in [2] it was 82.3% [100 µM]; in [3] it was 106% [100 µM]; in experiment [4], 95.8% [100 µM]; in experiment [5] it was 92.4% [100 µM]; in [6] it was 99.4% [100 µM]. For the same compound, the growth in experiment [7] was 104% [100 µM]; in experiment [8], 108% [100 µM]; in [9], 90.8% [100 µM]; in experiment [10], 91.6% [100 µM]; in experiment [11], 72.3% [100 µM]; in [12], 93.7% [100 µM]. Also, the growth in experiment [13] was 84.6% [100 µM]; in [14], 93.8% [100 µM]; in [16], 85.8% [100 µM]; in [18], 106% [100 µM]; in experiment [17], 97.4% [100 µM].

On to `N#Cc1cccc(NC(=O)c2oc3ccccc3c2-c2cnn(-c3ccccc3)c2)c1`, for which the growth in experiment [1] was 3.02% [50 µM] (active); in experiment [2] it was -16.2% [50 µM] (active); in [3], 76.4% [50 µM]; in [4] it was 83.8% [50 µM]; in [5], 89.1% [50 µM]; in experiment [6] it was 78% [50 µM]. The growth in experiment [7] is 92.6% [50 µM]; in experiment [8], 104% [50 µM]; in [9] it was 89.3% [50 µM]; in experiment [10] it was 77.2% [50 µM]; in experiment [11] it was 49.6% [50 µM]; in experiment [12], 72.5% [50 µM]. In addition, the growth in experiment [13] is 97.9% [50 µM]; in experiment [14] it was 89% [50 µM]; in experiment [16], 70.9% [50 µM]; in experiment [18] it was 71.1% [50 µM]; in [17], 81.5% [50 µM].

Consider `CN1CCN(c2ccc(C(=O)Nc3cccc(C#Cc4cccc5[nH]nc(N)c45)c3)cc2C(F)(F)F)CC1`, for which the growth in experiment [1] is -17.7% (active); in [2], -13.7% (active); in experiment [3], -14.5% (active); in experiment [4], -43.1% (active); in [5] it was -0.309% (active); in experiment [6], -42.6% (active). Also, the growth is -56.5% (active) in experiment [7]; -17.9% (active) in experiment [8]; -26% (active) in [9]; -24.7% (active) in experiment [10]; -48.3% (active) in experiment [11]; 71.4% in [12]. In addition, the growth in experiment [13] is -88.8% (active); in experiment [14], -73.5% (active); in experiment [16], -83.4% (active); in [18] it was -75.1% (active); in experiment [17], -57% (active).

Turning to `COc1ccc(/C=C2\C(=O)N=C3N2NC(c2cc(Br)ccc2O)C=C(C)N3c2ccccc2)cc1` (stereo unspecified), the growth in [1] was 102%; in [2], 91.5%; in experiment [3], 98.1%; in experiment [4], 104%; in experiment [5], 96.5%; in experiment [6], 99.6%. The growth in [7] was 91%; in [8] it was 103%; in [9], 95.9%; in [10] it was 93.9%; in [11], 89.6%; in experiment [12], 88%. Also, the growth was 94.5% in [13]; 104% in [14]; 98.1% in [16]; 87.1% in experiment [18]; 102% in [17].

Regarding `CCCCCCCCCCCCCCCCCCOc1ccccc1CC(=O)OCC[N+]1(C)CCCC1`, the growth is 17.8% in experiment [1]; 21.6% in experiment [2]; 11.9% in experiment [3]; 37.3% in experiment [4]; 27.9% in experiment [5]; 94.1% in experiment [6]. For the same compound, the growth in [7] was -58% (active); in [8], 22.3%; in experiment [9] it was 30.3%; in [10], 82.3%; in experiment [11] it was 62%; in experiment [12], 67%. The growth is 23.4% in [13]; 21.4% in experiment [14]; 29.2% in [16]; 3.99% (active) in experiment [18]; 13.3% in [17].

The record behind these values is PubChem BioAssay (NCI).
